Laboratory results from PubChem BioAssay AID488977 (Johns Hopkins Ion Channel Center, 2010).
Screen size: about 310,000 compounds; about 1,500 (0.48%) were called active.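 How the source made its calls: active means initial fluorescence not abnormally high and integrated response B-score, plate-corrected, over 3 SD above library mean; inactive means the rest.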 Shown is part of a subset that was picked to be rich in actives.

Biological target: High affinity choline transporter 1 (Homo sapiens) (UniProt Q9GZV3)
Sequence (Q9GZV3 whole entry, looked up): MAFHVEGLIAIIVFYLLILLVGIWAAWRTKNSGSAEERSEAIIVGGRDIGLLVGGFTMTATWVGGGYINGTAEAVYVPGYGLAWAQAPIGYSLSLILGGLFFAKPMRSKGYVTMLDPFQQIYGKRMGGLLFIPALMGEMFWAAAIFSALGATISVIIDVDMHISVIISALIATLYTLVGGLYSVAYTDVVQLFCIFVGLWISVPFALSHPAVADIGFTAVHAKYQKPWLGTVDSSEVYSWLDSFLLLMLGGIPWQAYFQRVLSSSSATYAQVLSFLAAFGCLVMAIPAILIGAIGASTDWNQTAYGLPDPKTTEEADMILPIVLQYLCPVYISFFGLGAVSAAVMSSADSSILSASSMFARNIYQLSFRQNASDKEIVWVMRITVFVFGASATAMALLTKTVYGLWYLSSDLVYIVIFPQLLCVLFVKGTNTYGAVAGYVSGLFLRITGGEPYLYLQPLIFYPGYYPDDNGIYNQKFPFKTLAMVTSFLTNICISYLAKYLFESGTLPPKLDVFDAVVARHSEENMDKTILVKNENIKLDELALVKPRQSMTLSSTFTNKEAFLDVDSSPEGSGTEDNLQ
Experiment: CHT positive allosteric modulators, primary screen, cell-based, membrane potential dye, choline EC20 (AID 488977)
Conditions: CHT-expressing cells, at 10 µM, LV-AA mutant CHT in HEK293 cells; hits give high values

B-score, active:
Nc1scc[n+]1Cc1cccc2cccnc12 6.75
O=C(NCCC1=CCCCC1)C1CCN(Cc2cnn(-c3ccccc3)c2-n2cccc2)CC1 6.26
O=C(c1ccccc1F)N(Cc1ccccc1)Cc1ccccc1 6.51
Cc1cc(=O)oc2cc(OCCC[n+]3ccccc3)ccc12 8.55
CC1(C)Cc2c(sc3nc4n(c(=N)c23)CCCCC4)CO1 7.43
CC(Sc1nc2ccccc2c(=O)n1Cc1ccco1)C(=O)c1ccccc1 (stereo unspecified) 7.82
CCn1cc(S(=O)(=O)c2cccc(C)c2)c(=O)c2cc(F)c(N3CCN(C)CC3)cc21 8.24
O=Cc1ccc(OCc2cn3ccccc3n2)cc1 7.07
CCn1c(/C=C/Nc2ccccc2)[n+](CC)c2ccc(C(=O)OCC(F)(F)F)cc21 7.01
C=CCNc1nnc(C)c2ccccc12 7.04
COc1nc(N=C(N)N)nc2c(C)cccc12 8.19
CC(=O)N1CC[n+]2c(-c3ccc([N+](=O)[O-])cc3)csc21 7.27
CCCOc1ccccc1C1CC(=O)Nc2cc3c(cc21)OCO3 (stereo unspecified) 7.15
O=[N+]([O-])c1ccc(N2CCNCC2)cc1NCc1cccnc1 6.95
C#CCOCCOCCOCCNc1nc(N2CCN(C(=O)CCCCCCCCCCNC(=O)[C@H](CCCCN)n3cc(C)nn3)CC2)nc(N2CCN(C(=O)CCCCCCCCCCNC(=O)[C@H](CO)n3cc(CCCSC)nn3)CC2)n1 7.24
CCN1CCN(c2ccc([N+](=O)[O-])cc2C(=O)c2ccc(Cl)cc2)CC1 8.73
CC(C)(C)Nc1nc(-c2ccccn2)nc2ccccc12 6.37
COc1ccc(Cn2c(-c3ccc(Cl)cc3)c[n+]3ccccc23)cc1 7.07
CCOc1ccc(C2c3[nH]c4ccccc4c3CCN2Cc2cccn2-c2ncccn2)cc1 (stereo unspecified) 6.79
CCCCCCCCCCOC(=O)Cn1c(COc2ccc(C)cc2)[n+](C)c2ccccc21 9.75
Cc1ccc(C(=O)c2ccc(N3CCN(C)CC3)c([N+](=O)[O-])c2)cc1 6.4
CC1=CC(C)(C)N(C(=O)CSc2nnc(-c3ccccc3)o2)c2ccc(C)cc21 9.98

B-score, inactive:
O=C(Nc1ncccc1O)c1ccc(S(=O)(=O)N2CCCC2)cc1
COc1ccccc1-c1nnc(-c2ccc(F)cc2)o1
CN(/N=C/c1ccccc1)C(=S)c1ccccc1
COC(=O)[C@]1(C)N[C@H](c2ccc(-c3ccc(Cl)c(Cl)c3)cc2)[C@@H]2C(=O)N(C)C(=O)[C@@H]21
COc1cc(C(=O)NCC(=O)NCCSc2ccc(Br)cc2)cc(OC)c1OC
COc1ccc2c(c1)[C@H]1[C@H](CO2)[C@H](c2ccccc2)[C@]2(C)C(=O)Nc3cc(F)c(F)cc3C(=O)N12
Nc1nonc1-n1nnc(C(=O)N/N=C/c2ccccc2O)c1CN1CCCC1
CCN1/C(=C/C(=S)Nc2ccccc2)Sc2ccccc21
CCOC(=O)CN(C)S(=O)(=O)c1ccc(-c2cc(C(=O)OC)sc2C(F)(F)F)cc1
Cc1ccccc1N1CCN(CCCOc2ccc3c(C)cc(=O)oc3c2)CC1
O=C(NCCC1CCCCN1S(=O)(=O)c1ccc(Cl)cc1)C(=O)NCc1ccco1 (stereo unspecified)
CCOC(=O)C1CCN(c2ccc(C(=O)O)cc2[N+](=O)[O-])CC1
COC(=O)c1cc(OC)c(OC)cc1NC(=O)C1CCCO1 (stereo unspecified)
CCS(=O)(=O)c1cc([N+](=O)[O-])c(Sc2ccccc2N)s1
O=C(CCCn1c(SCC(=O)c2ccc(F)cc2)nc2ccccc2c1=O)NCc1ccco1
Cc1c(OC(C)C(=O)NCC2CCC(C(=O)O)CC2)ccc2c1oc(=O)c1ccccc12 (stereo unspecified)
NC(N)=Nc1nc(-c2ccccc2)c2cc(Cl)ccc2n1
COc1ccc(S(=O)(=O)N2CCCCC2)cc1NC(=O)C1CC(=O)N(c2ccc3c(c2)OCCO3)C1 (stereo unspecified)
CCCCN(C1CCS(=O)(=O)C1)S(=O)(=O)c1ccc(C(C)C)cc1 (stereo unspecified)
O=C(Nc1ccc(Cl)cn1)c1cnn2cccnc12
Cc1cc(O)c(Sc2ccccc2)c(=O)o1
CCCCCCSc1ccc([C@@H]2[C@@H]3C(=O)N(CC)C(=O)[C@@H]3[C@]3(C(=O)OC)CCCCN23)cc1OC
COc1ccccc1C(=O)NC(CCSC)C(=O)N1CCN(C/C=C/c2ccccc2)CC1 (stereo unspecified)
Brc1cnc2ccccc2c1N1CCCCC1
COc1cc(/C=N/NC(=O)c2cc(-c3ccccc3C)nc3ccccc23)cc(OC)c1O
COc1ccc2sc(N(CCCN(C)C)C(=O)c3ccc(S(=O)(=O)N(C)C4CCCCC4)cc3)nc2c1
CC(OC(=O)CCCc1c[nH]c2ccccc12)C(=O)Nc1ccc(S(N)(=O)=O)cc1 (stereo unspecified)
Cc1cc(OCC(=O)N(C)c2c(N)n(Cc3ccccc3)c(=O)[nH]c2=O)c(C(C)C)cc1Cl
CCN(CC(=O)Nc1c(F)cccc1F)C(=O)c1ccc(-c2ccccc2)cc1
Cc1ccc(-c2c[n+](CC(=O)Nc3ccccc3)c3n2CCC3)cc1
Cc1cccc(C(=O)Nc2ccccc2N2CCN(c3ccc(F)cc3)CC2)c1
CN1CCN(C2Cc3ccc(Cl)cc3Sc3ccc(F)cc32)CC1 (stereo unspecified)
COc1ccc(Cl)cc1NC(=O)CN(C)C(=O)c1cc2ccccc2cc1OC
CCCNC(=O)c1ccc(N2CCC3(CC2)CC(c2cccc(Br)c2)=NO3)c(NC(=O)c2ccco2)c1
COc1cccc(N2CC(NC(=O)c3ccc4ccccc4c3)CC2=O)c1 (stereo unspecified)
O=C(Nc1ccc2nc3n(c(=O)c2c1)CCCC3)c1ccc(Cl)nc1
CCc1ccc(Nc2n[n+](-c3ccccc3)c(-c3cccc(Cl)c3Cl)s2)cc1
CN1C(C(=O)NCc2ccco2)CC2Cn3c(nc4ccccc43)C21 (stereo unspecified)
CCCCCC(=O)N1CCN(S(=O)(=O)c2ccc3c(c2)OCCCO3)CC1
COc1cc(C(=O)N(C)Cc2cccc(OC)c2OC)ccc1OCC(=O)Nc1cccc(C(F)(F)F)c1
COc1ccc(C(=O)NCC2CCCN2S(=O)(=O)c2cccs2)cc1OC (stereo unspecified)
CCCCCCn1cc(C(=O)O)c(=O)c2cc(F)c(N3CCCCC3)cc21
O=C(NCCCc1ccccc1)C(=O)NCC1OCCN1S(=O)(=O)c1ccccc1 (stereo unspecified)
Cn1c(=NC(=O)CSCC(=O)N2CCCCC2)sc2ccccc21
CC(C)CC(CO)N1CCN(C(=O)c2ccc(Cl)cc2Cl)CCC1=O (stereo unspecified)
CCCCn1c(N)c(N(CC(C)C)C(=O)c2ccc(-n3c(C)ccc3C)cc2)c(=O)[nH]c1=O
O=C(Nc1ccc(C(=O)N2CCOCC2)cc1)Nc1cccc(C(F)(F)F)c1
CCN(CC(=O)Nc1cccc(S(=O)(=O)N2CCCCC2)c1)Cc1ccccc1
Cc1c(CCOC(=O)c2cc([N+](=O)[O-])ccc2Cl)sc[n+]1CCCCS(=O)(=O)[O-]
Cc1ccccc1NC(=O)COc1cccc2c1CCNC2=O
Cc1cc(C)c(S(=O)(=O)n2cc(C(C)C(N)C(=O)O)c3ccccc32)c(C)c1 (stereo unspecified)
Cc1ccc(Oc2nc(-c3ccccn3)nc3ccccc23)cc1
CCCCn1c(N)c(N(CC(C)C)C(=O)c2ccc(Br)o2)c(=O)[nH]c1=O
CC(OC(=O)C1CC(=O)N(Cc2ccccc2)C1)C(=O)Nc1ccccc1[N+](=O)[O-] (stereo unspecified)
COc1ccccc1CNC(=O)C1CCN(S(=O)(=O)c2ccc3c(c2)OCCO3)CC1
O=C(Nc1ccc2c(c1)OCO2)c1ccc(N2C(=O)c3ccccc3C2=O)cc1
COc1cccc(CC2(CO)CCCN(Cc3ccc(OC(F)F)cc3)C2)c1 (stereo unspecified)
COc1cnn(-c2ccc([N+](=O)[O-])cc2)c(=O)c1Cl
Cc1cc(C)c(S(=O)(=O)N2CCCC2CNC(=O)c2ccc3c(c2)OCO3)c(C)c1 (stereo unspecified)
Cc1noc(C)c1CSCC(=O)Nc1ccc(Br)cc1Cl
CCn1cc(C(=O)NCCO)c(=O)c2cc(F)c(N3CCN(C)CC3)cc21
COc1ccc(C(=O)C2CCCN(C(=O)c3ccc(OC)o3)C2)c(C)c1 (stereo unspecified)
O=C1c2ccccc2C(=O)c2c1cccc2N1CCN(C/C=C/c2ccccc2)CC1
O=C(NCc1ccccn1)c1cnc2sccn2c1=O
CSc1ccccc1NC(=O)c1cnc2sc(C)cn2c1=O
CCOC(=O)c1cnc2sccn2c1=O
CCN1C(=O)[C@H]2[C@@H](c3ccc(SC4CCCCC4)c(OC)c3)N[C@@](Cc3ccccc3)(C(=O)OC)[C@H]2C1=O
CC(C)c1ccc(S(=O)(=O)N2CCN(C(=O)CN3C(=O)NC(C)(c4ccccc4)C3=O)CC2)cc1 (stereo unspecified)
N=c1c2c3c(sc2nc2n1CCCCC2)CCCC3
O=C(NCC(c1ccco1)N1CCc2ccccc21)c1cccc(F)c1 (stereo unspecified)
Cc1sc2ncnc(N3CCC(C(=O)NNC(=O)c4ccc(F)cc4)CC3)c2c1C
CS(=O)(=O)N(CC(O)Cn1c2ccccc2c2ccccc21)c1cccc2ccccc12 (stereo unspecified)
O=C(Nc1ncccc1O)c1ccc(S(=O)(=O)N2CCCCCC2)cc1
Cc1ccc(S(=O)(=O)N2CCN(C(=O)Cc3sc(C)nc3-c3ccc(F)cc3)CC2)c(C)c1
CCCCCCCNC(=O)C1(CC2CC(c3cccc(Br)c3)=NO2)CCN(C(=O)c2cc(OCC)c(OCC)c(OCC)c2)CC1 (stereo unspecified)
O=C1N[C@@H](Cc2ccccc2)C(=O)N2[C@H]1C[C@]1(Br)c3ccccc3N(S(=O)(=O)c3ccccc3)[C@H]21
CCOC(=O)N1CCN(C(=O)c2ccc(S(=O)(=O)Nc3cccc(C(F)(F)F)c3)cc2)CC1
Cc1cc(Nc2ccc(Br)cc2)nc2ccccc12
OCCCNc1nc(-c2ccccc2)c2cc(Cl)ccc2n1
